The list is not random: actives were taken first. Their share in the collection is about 2%.
TCR CD3 inh = inhibitors of human TCR-CD3 interaction; TAMRA-labeled TCR probe fluorescence, biochemical; inhibition, % at 9.4 µM; actives 0.37% (n = 360,000); AID 651800; in the data active = inhibition above about 19%;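 note: recombinant mutant TCR 2C K166C tagged with TAMRA read by polarization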
MBD2 DNA inh = inhibitors of human MBD2 binding to methylated oligonucleotide | Q9UBB5 | TR-FRET | inhibition, % at 4.4 µM | actives 0.31% (n = 370,000) | AID 686964; in the data active = inhibition above about 13%
Target sequence (Q9UBB5 whole entry, looked up): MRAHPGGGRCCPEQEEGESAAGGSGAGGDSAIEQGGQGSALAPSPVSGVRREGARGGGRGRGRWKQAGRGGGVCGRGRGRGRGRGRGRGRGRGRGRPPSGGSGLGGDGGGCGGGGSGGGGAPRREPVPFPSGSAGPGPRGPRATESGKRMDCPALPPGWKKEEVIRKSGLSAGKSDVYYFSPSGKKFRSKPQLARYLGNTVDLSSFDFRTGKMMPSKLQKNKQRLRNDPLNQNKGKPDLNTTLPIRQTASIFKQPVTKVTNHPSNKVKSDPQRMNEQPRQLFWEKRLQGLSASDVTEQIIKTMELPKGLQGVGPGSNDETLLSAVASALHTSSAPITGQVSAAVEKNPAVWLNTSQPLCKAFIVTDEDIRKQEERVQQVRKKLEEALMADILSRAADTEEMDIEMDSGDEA
Rin1-Abl PPI inh = inhibitors of human Rin1-Abl protein interaction. P00519+Q13671. TR-FRET Rin1/Abl binding, biochemical. inhibition, % at 7.35 µM. actives 0.4% (n = 360,000). AID 588664; in the data active = inhibition above about 5%, passing the limit was not always enough
LEDGF integ inh = blocks HIV-1 LEDGF/p75-dependent DNA integration | inhibition, % at 3.7 µM | TR-FRET IN-LEDGF/p75 DNA integration, Eu/Cy5 | actives 0.64% (n = 370,000);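 active = inhibition above the screen-wide mean plus 3 SD, cut at about 13% in these data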;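 note: signal is the Cy5 over europium emission ratio at 671 and 618 nm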
UHRF1 binding = human UHRF1 methylated DNA binding inhibitors. AID 687016. actives 0.75% (n = 370,000). inhibition, % at 4.4 µM. Q96T88. UHRF1 binding to methylated oligo, TR-FRET; in the data active = inhibition above about 21%;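 note: UHRF1 SRA domain binding a hemimethylated CpG hairpin DNA probe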
IN multimer up = activates HIV-1 integrase multimerization in LEDGF counter-screen; shares compounds with LEDGF integ inh; TR-FRET HIV-1 integrase multimerization, biochemical; actives 17% (n = 2,000); activation, % at 7.7 µM; in the data active = activation above about 8.9%
TRFRET interf = TR-FRET optical interference, LEDGF/p75 integration counter-screen; 2,000 tested, under 10 active; inhibition, % at 7.7 µM; AID 1053135; shares compounds with LEDGF integ inh; TR-FRET optical interference counterscreen, HIV-1 IN multimerization;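 active = inhibition above the mean over all tested compounds plus 3 SD, which no compound reached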
LEDGF integ conf = LEDGF/p75-dependent HIV-1 integration inhibition, confirmation | shares compounds with LEDGF integ inh | TR-FRET LEDGF/p75-dependent HIV-1 integration, biochemical | inhibition, % at 3.7 µM | actives 36% (n = 2,000) | AID 1053136; in the data active = inhibition above about 14%
Large screens that a line does not name were inactive (follow-up assays come after a bar, where shown).

O=C(Nc1scc(-c2ccccc2)c1C(=O)O)c1ccc(F)cc1	LEDGF integ inh 14 | IN multimer up inactive | TRFRET interf inactive | LEDGF integ conf inactive
COc1cc(N(C(C)=O)c2ccc(O)c(C(=O)O)c2)c2ncccc2c1	LEDGF integ inh 15.9 | IN multimer up inactive | TRFRET interf inactive | LEDGF integ conf 26.3
CCN(C)C1CN(Cc2cn(Cc3cccc(C(F)(F)F)c3)nn2)S(=O)(=O)C1 (stereo not drawn)	none (no result: Rin1-Abl PPI inh)
CC(=O)c1sc(NC(=O)CCNC(=O)c2ccco2)nc1-c1ccccc1	none
CC1(C)N([O-])C(c2ccccc2)=C[N+](=O)C1(C)C	none
CC1(C)CC(=O)C2=C(C1)Oc1ncn(CCCn3ccnc3)c(=N)c1C2c1ccccc1 (stereo not drawn)	LEDGF integ inh 88.4 | IN multimer up inactive | TRFRET interf inactive | LEDGF integ conf inactive
COc1cc(C(=O)OCC(=O)Nc2ccc(C)cc2)cc(OC)c1OC	none
O=C(NC1CCCC1)C(c1cccnc1)N(Cc1ccc(F)cc1)C(=O)c1csnn1 (stereo not drawn)	LEDGF integ inh 21 | IN multimer up inactive | TRFRET interf inactive | LEDGF integ conf inactive
O=C(CCCCCN1C(=O)C2C3C=CC(C3)C2C1=O)Nc1ccc2ncccc2c1 (stereo not drawn)	LEDGF integ inh 22 (no result: TCR CD3 inh, Rin1-Abl PPI inh) | IN multimer up inactive | TRFRET interf inactive | LEDGF integ conf inactive
O=C1C(Nc2ccccc2)=C(N2CCCCC2)C(=O)c2ccccc21	LEDGF integ inh 22 | IN multimer up inactive | TRFRET interf inactive | LEDGF integ conf 34
CCc1ccc2c(c1)C(NC(C)=O)C(=O)N2CCN1CCOCC1 (stereo not drawn)	LEDGF integ inh 15 | IN multimer up inactive | TRFRET interf inactive | LEDGF integ conf 33
COc1ccc(OC)c(NC2c3ncccc3C(=O)N2Cc2ccco2)c1 (stereo not drawn)	none

High-throughput results: PubChem BioAssay, The Scripps Research Institute Molecular Screening Center
